Compound activity as filed in PubChem BioAssay.
DT40 TDP1 CPT: DT40-hTDP1 cell growth loss with CPT. chicken DT40 Tdp1-/-;hTDP1 cells + 20 nM CPT, ATP luminescence, 48 h. Potency, µM (top dose mostly 46.2 µM), inactives show at the highest dose activity change, negative = growth inhibition, most hits filed as inhibitors. 12% of 420,000 active. AID 686979; note: potency is the fitted concentration of half-maximal effect; nearly all actives have a fitted effect of over 55% in size
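Chicken DT40 Tdp1-/- cells complemented with human TDP1, 400 cells/well, exposed to compounds plus 20 nM camptothecin for at least 48 h at 37 C; viability read as ATP content by CellTiter-Glo luminescence.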
HT1080NT lethal: kills 2HG-producing HT-1080-NT fibrosarcoma cells | Potency, µM (series often up to 46.1 µM), inactives show at the highest dose activity, negative = less viability, most hits filed as cytotoxic | AID 686970 | HT-1080-NT fibrosarcoma viability, CellTiter-Glo ATP luminescence, 48 h | 1.6% of 360,000 active;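 note: NT is the 2HG producing partner of a matched IDH1 knockdown line; potency is the fitted concentration of half-maximal effect; 0% = DMSO-treated cells and -100% = media-only wells without cells; nearly all actives have a fitted effect of over 55% in size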
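HT-1080-NT fibrosarcoma cells (2HG-overproducing), 750 cells/well in RPMI with 5% FBS, dosed after 2 h and incubated 48 h at 37C. CellTiter-Glo luminescence normalized to DMSO and no-cell wells; concentration-response curves fitted and classed.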
IL-1B inflam inh: inhibitors of inflammasome signaling (IL-1 beta secretion). THP-1 LPS/ATP IL-1B secretion, AlphaLISA, 16 h; hits give low values. activity change, % at 57.5 µM. 4.7% of 360,000 active; in the data active = activity change below about -50%; inconclusive = mostly about -30% to -49%
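THP-1 cells pretreated 1 hr with compounds (up to 57.5 uM final), then stimulated with LPS (250 ng/mL final) plus ATP (1.25 mM final); secreted IL-1B measured by AlphaLISA after 16 hr, decreased signal indicating inhibition.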
TDP1 cell noCPT: qHTS for Inhibitors of human tyrosyl-DNA phosphodiesterase 1 (TDP1): qHTS in cells in absence of CPT; DT40 Tdp1-/- hTDP1 cells, no CPT, ATP luminescence, 48 h; Potency, µM (top dose mostly 46.2 µM), inactives show at the top dose activity change, negative = growth inhibition, hits mostly inhibitors; 15% of 420,000 active; AID 686978, 2013; note: potency is the fitted concentration of half-maximal effect; nearly all actives have a fitted effect of over 55% in size
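Stably hTDP1-transfected Tdp1-null chicken DT40 cells were treated with library compounds minus camptothecin and grown for at least 48 hr at 37 °C, after which cellular ATP was quantified by luminescence.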
HT1080 IDH1KD tx: kills HT-1080 cells with IDH1 knockdown; HT-1080 IDH1 knockdown viability, ATP luminescence, 48 h; AID 686971; 2% of 360,000 active; Potency, µM (highest dose often 46.1 µM), inactives show top-dose activity, negative = toxicity, usual class: cytotoxic;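 note: potency is the fitted concentration of half-maximal effect; 0% = DMSO wells and -100% = cell-free medium wells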
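IDH1KD HT-1080 cells, 750/well, RPMI + 5% FBS; compound pinned after 2 h settling; 48 h, 37 °C; CellTiter-Glo luminescence; % activity normalised to DMSO and no-cell wells; curves fitted, classed by r2 and efficacy.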
uPA generation: inhibitors of cell surface uPA generation; AID 540303; 0.31% of 330,000 active; Potency, µM (series often up to 38.3 µM), without a hit: top-dose activity change, negative = inhibition, hits mostly inhibitors; cell surface uPA generation assay, qHTS; active = well fitted inhibition curve with a large enough effect; inconclusive = small, poorly fitted or top-dose-only effect; inactive = no such curve, though single readings can be large or run the other way; tested in mouse RAW 264.7 cells; note: potency is the fitted concentration of half-maximal effect; nearly all actives have a fitted effect of over 55% in size
* marks the source's active call; other numbers are inactive results; ? = inconclusive; nt = no result shown. Rows were chosen to be rich in hits. Some 19% of all compounds tested hit in one or more screens of this group. Unless noted, calls come from the whole dose curve; as a rule, active = well fitted curve in the direction sought with a large enough effect; inconclusive = small, poorly fitted or top-dose-only effect, or another doubt; inactive = no such curve, though single readings can be large; an effect the other way counts as inactive or inconclusive. Unless noted, % is set by controls: 0 for no effect and ±100 for the full control effect.

SMILES | DT40 TDP1 CPT | HT1080NT lethal | IL-1B inflam inh | TDP1 cell noCPT | HT1080 IDH1KD tx | uPA generation
CSCCC(NS(=O)(=O)c1ccc(Cl)cc1)C(=O)OCc1cccc(Cl)c1 (centres undefined) | ? | -23% | 0 | ? | -22% | 3%
Cc1oc2ncnc(N3CCOCC3)c2c1C(=O)N(Cc1ccccc1)C(C)C | -1% | nt | nt | -15% | nt | nt
OC(c1ccc(F)c(F)c1)c1nc(-c2ccc3ccccc3c2)cs1 (centres undefined) | ? | ? | -11 | ? | ? | nt
CN(Cc1nc2ccccc2c(=O)[nH]1)C(=O)c1cc(C2CC2)nn1-c1ccccc1 | 13µM* | -13% | 22 | ? | -1% | 20%
Cn1c(SCC(=O)c2ccccc2)ncc(C(=O)Nc2ccccc2)c1=O | ? | -2% | 15 | 21µM* | -8% | -1%
CC(C)(C)OC(=O)N(Cc1ccccc1)Cc1cccc(OCc2cccc(NC(=O)C3CC3)c2)c1 | ? | -5% | ? | ? | -21% | ?
COC(=O)N/N=C\c1cc(Br)ccc1OCc1ccccc1 | ? | 0% | -73* | ? | -2% | -3%
Cc1cccc(NC(=O)CSCC(=O)NNC(=O)c2ccoc2C)c1 | 3% | 0% | -15 | 6% | -4% | 1%
COc1ccc(CNC(=O)CN2CCN(C(c3ccccc3)c3ccccc3)CC2)cc1 | 18µM* | -14% | -64* | ? | -1% | 2%
C[C@]12c3[nH]c4cc(-c5ccco5)ccc4c3CCN1C(=O)[C@@H](CC(=O)NCc1ccco1)C[C@@H]2C(=O)N1CCCCC1 | ? | -23% | ? | ? | -27% | ?
Cc1cccc(C)c1NC(=O)Cn1c(=O)n(Cc2ccc(C(=O)NCc3ccco3)cc2)c(=O)c2sccc21 | 21µM* | nt | nt | 23µM* | nt | nt
COC(=O)/C=C/c1cnc2ccccc2c1 | -26% | 1% | -17 | ? | 14% | -5%
COC(=O)c1c(NC(=O)COc2ccc(OC)cc2)sc2c1CCC(C)C2 (centres undefined) | ? | nt | nt | 7.3µM* | nt | nt
Cc1nnsc1C(=O)Nc1ccc(S(=O)(=O)N2CCCCC2)cc1 | 21µM* | -4% | -15 | ? | -10% | -2%
CCOc1ccc(/C=N/NC(=S)NC2CC3CC2C2C=CCC32)cc1 (centres undefined) | 16µM* | -22% | 7 | 16µM* | -2% | 6%
CCCCCCN1C[C@H](n2cc(-c3ccc(F)cc3)nn2)[C@@H](O)C[C@@H]1c1ccccc1 | ? | 7% | 12 | ? | 15% | nt
N=c1c2ccccc2nc2n1CCCCC2 | 0% | -5% | 2 | -29% | -5% | nt
Cc1ccc(Sc2cnn(-c3ccccc3)c(=O)c2Cl)cc1 | ? | -13% | ? | 29µM* | -8% | -15%
CN(c1ccccc1)S(=O)(=O)c1cccc(NC(=O)CCNC(=O)c2ccc([N+](=O)[O-])cc2)c1 | ? | 1% | ? | ? | -1% | -6%
Cc1cccc(CSc2ncc(Cl)c(C(=O)Nc3sc4c(c3C(N)=O)CCCC4)n2)c1 | 23µM* | nt | nt | 8.2µM* | nt | nt
Cc1ccc(NC(=O)CSc2nnnn2-c2cccnc2)c(C)c1 | -1% | 0% | 7 | -21% | 8% | 1%
COC(=O)COc1ccc(C(C2C(=O)CC(C)(C)CC2=O)C2C(=O)CC(C)(C)CC2=O)cc1 | -4% | 0% | 10 | 13% | 3% | 10%
Cc1ccc(OCC(=O)c2cc(C)n(CC(F)(F)F)c2C)c([N+](=O)[O-])n1 | -1% | -9% | 13 | ? | ? | 0%
CCN(CC)c1cc(CS(=O)c2ccccc2)nc(-c2ccccc2)n1 (centres undefined) | 21µM* | -6% | -50* | ? | -4% | -2%
O=C(Nc1ccc(Cl)cn1)c1ccc(COc2ccccc2Br)o1 | ? | -16% | 35 | ? | -30% | -2%
SMILES | DT40 TDP1 CPT | HT1080NT lethal | IL-1B inflam inh | TDP1 cell noCPT | HT1080 IDH1KD tx | uPA generation
COc1ccc(-c2nc(SCCOc3ccccc3Cl)n3[nH]c(=O)cc3n2)cc1 | 21µM* | nt | nt | ? | nt | nt
Cc1ccc(C(=O)Nc2ccc(C(=O)OCc3cc(=O)n4c5c(sc4n3)CCCC5)cc2)cc1 | ? | nt | nt | -29% | nt | nt
Cc1ccc(SC[C@H](Cc2ccccc2)N2CCN(CC(C)C)CCC2=O)cc1 | ? | 7% | -23 | 18µM* | 8% | -10%
CCN(CC)CCCN(C(=O)c1ccco1)c1nc(-c2ccc(Cl)cc2)cs1 | ? | 23µM* | -67* | ? | 15µM* | -9%
CC(C)(C)OC(=O)N1CCC(c2c(C(=O)N3CCN(c4ccc(Cl)cc4)CC3)cnn2-c2ccc(F)cc2F)CC1 | ? | nt | nt | 16µM* | nt | nt
N#Cc1c(N2CCN(C(=O)c3ccccc3Cl)CC2)nc(-c2ccccc2)c2c1CCCC2 | -24% | -2% | -58* | -17% | -5% | 1%
CC[C@]1(c2ccccc2)C(=O)N(C(=O)OC)N1C(=O)OC | 21µM* | 4% | -81* | 16µM* | 6% | -3%
CCCCC[C@H]1CN(Cc2ccc(OC)cc2)C(=O)[C@@H]1CC(=O)NCc1ccccc1 | 12µM* | -12% | -10 | 11µM* | -6% | 5%
Cc1ccc(NC(=O)C2CCCC2)cc1Cl | 15% | -7% | -24 | -10% | -15% | 4%
O=C(/C=C/c1ccc(OCCCF)cc1)Nc1ccnc(-c2cccnc2)n1 | ? | -6% | -2 | ? | -1% | 2%
CCN(CC)CCN(C(=O)c1ccco1)c1nc2c(C)c(C)ccc2s1 | 23µM* | nt | nt | 21µM* | nt | nt
CCCCNc1ccc(C(F)(F)F)cc1S(=O)(=O)NCCc1ccc(F)cc1 | 18µM* | ? | -63* | 6.5µM* | ? | 11%
CC(C)n1ncc2c(C(=O)N3CCN(Cc4ccc(Br)s4)CC3)cc(C3CC3)nc21 | 26µM* | -2% | ? | 23µM* | 0% | 12%
COc1cccc(-c2cc(C(=O)NCCCn3ccnc3)c3ccccc3n2)c1 | -28% | -3% | 0 | ? | 4% | 0%
